# High-throughput results: PubChem, National Center for Advancing Translational Sciences (NCATS)
# An excerpt weighted towards active compounds, which were near 2.1% of everything screened.
# TDP-43 yeast inh: rescues yeast growth from TDP-43 toxicity | Potency, µM (series often up to 46.1 µM), inactives show at the highest dose growth rescue (activation), hits mostly activators | hit rate 1.8% among 410,000 | TDP-43 expressing yeast growth rescue, BacTiter-Glo, 24 h; note: % of control where 0% means no effect; nearly all actives have a fitted effect of over 50% in size
#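 Luminescence from BacTiter-Glo reports growth of TDP-43-expressing yeast after 24 hr at 30 deg C with compound. Cells were raffinose-pregrown to mid-log, then seeded in galactose medium at OD600=0.02.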
# FUS yeast rescue: suppressors of FUS proteinopathy in yeast; S. cerevisiae FUS-expressing, growth rescue, OD600, 24 h; Potency, µM (doses to about 76.6 µM), actives largely listed as activators; hit rate 0.24% among 390,000; AID 1347120;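 note: plate controls were DMSO vehicle for no effect and reference control for full effect; nearly all actives have a fitted effect of over 55% in size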
#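 Cultures pregrown in 2.5% raffinose medium are shifted to minimal medium containing 2% galactose to express toxic FUS. Compounds are tested at several concentrations. After 24hr at 30C, growth is quantified at 600 nm absorbance.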
# Abeta yeast res: A-beta toxicity reversal in yeast; hit rate 0.063% among 410,000; Potency, µM (titrated, usually from 46.1 µM), actives largely listed as activators; yeast expressing A-beta42, growth rescue, OD600, 48 h; response scale: 0% DMSO, 100% iron-clioquinol control; AID 1347071; note: nearly all actives have a fitted effect of over 55% in size
#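 Yeast growth medium received pinned compounds, then yeast cells expressing toxic A-beta were added; plates incubated at 30 C for 48 hr. Growth read as absorbance at 600 nm, normalized to DMSO and equimolar FeCl3 plus clioquinol controls.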
# aSyn yeast inh: inhibitors of alpha-synuclein toxicity in yeast; Yeast expressing alpha-synuclein, growth rescue, BacTiter-Glo, 24 h; hit rate 0.14% among 370,000; Potency, µM (highest dose often 46.1 µM), for the others: at the top dose growth rescue (activation), hits mostly activators; note: % of control where 0% means no effect; nearly all actives have a fitted effect of over 65% in size
#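 Screening used galactose-induced yeast with toxic alpha-synuclein levels, exposed to compound for 24 hr at 30 deg C. Cell growth, read with BacTiter-Glo luminescence, gave the measured signal.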
# Starred values were filed as active, the others as inactive; i = inactive; ? = inconclusive; / = no result shown; [ ] = dose if it differs, or a comment. Calls come from the whole dose curve; as a rule, active = well fitted curve in the direction sought with a large enough effect; inconclusive = small, poorly fitted or top-dose-only effect, or another doubt; inactive = no such curve, though single readings can be large; an effect the other way counts as inactive or inconclusive. Potency is the fitted concentration of half-maximal effect.
SMILES,TDP-43 yeast inh,FUS yeast rescue,Abeta yeast res,aSyn yeast inh
Cc1ccc(C2CC(c3ccc(Cl)cc3)=NNC2=O)cc1 (centres undefined),22µM*,i,i[9.22 µM],10%
COc1ccc(-c2oc3cc(O)c(OC)c(O)c3c(=O)c2OC)cc1,0%,i,i,4%
CCCCCCn1c(=O)n2n(c1=O)[C@@H]1CN(S(=O)(=O)c3ccc(C)cc3)C[C@]1(O)[C@@H](OC(=O)NCc1ccc(OC)c(OC)c1)C2,0%,22µM*,i,11%
Cc1cccc(N(CC(=O)NCc2ccc(F)cc2)C(=O)c2ccco2)c1,-3%,i,i,1%
Cc1cccnc1NC(=S)Nc1ncccc1C,-19%,i,i,-17%
CN1CCCN(C(=O)Cc2c(Cl)cccc2Cl)c2nc3ccccc3nc21,22µM*,i,i,8%
CNC(=O)C(=O)NCC1OCCN1S(=O)(=O)c1ccc(OC)c(OC)c1 (centres undefined),20%,/,i,-1%
CCOC(=O)N1CCN(C(=O)C[C@H]2C[C@@]3(C(=O)OC)C(=C[C@H](C(C)C)O[C@@H]3C3CC3)N(CCC3=CCCCC3)C2=O)CC1,/,13µM*,/,/
CC(C)(C)C(=O)C(Cc1ccccc1Cl)n1cncn1 (centres undefined),7.1µM*,i,i,30%
Cc1scc(-c2n[nH]c(=S)n2C(C)c2ccccc2)c1C (centres undefined),35µM*,/,i,-1%
O=C(COC(=O)Cc1ccccc1F)Nc1ccc(SC(F)F)cc1,10µM*,i,i,2%
CCCCN(CC)S(=O)(=O)c1ccc(C(=O)Nc2nnc(CSC)o2)cc1,?,i,i,32µM*
CCC(=O)Nc1sc2c(c1C#N)CC(C)(CC)OC2 (centres undefined),11µM*,i,i,/
COc1cccc(N2CC(C(=O)Nc3nnc(SCCN4CCOCC4)s3)CC2=O)c1 (centres undefined),-12%,i,i,-2%
Cc1ccc(CN2CC(C(=O)N3CCN(c4ccccc4O)CC3)CC2=O)cc1 (centres undefined),21%,i,i,0%
Cc1ccc(NC(=O)Cn2nc(N3CCN(c4ccccc4)CC3)ccc2=O)cc1F,18µM*,?,i,/
CCOc1ccccc1NC(=O)C1CCN(C(=O)C2CC(=O)N(c3ccc(C)cc3)C2)CC1 (centres undefined),-6%,i,i,2%
CCN(CC)CC(O)CNc1ccnc2c(Cl)ccc(Cl)c12 (centres undefined),-17%,i,i,-6%
N#C/C(=C\c1ccccc1[N+](=O)[O-])c1nc(C2CC2)cs1,14µM*,/,i,1%
Cc1nc(Cl)sc1C(=O)Nc1cc(F)cc(F)c1,11µM*,i,i,3%
Cn1cc(C2(c3c[nH]c4ccccc34)CCN(C(=O)OC(C)(C)C)CC2)c2ccccc21,/,i,/,/
COc1ccc(OC)c(-c2cc(C(=O)N3CCN(c4ccccc4)CC3)no2)c1,22µM*,?,i,9%
CCCCn1c(N)c(-c2nc3ccccc3s2)c2c([N+](=O)[O-])nn(C)c(=O)c21,-20%,40µM*,i,0%
COCc1ccc(C(=O)N2CCCC(C(=O)c3cc(F)ccc3F)C2)s1 (centres undefined),11µM*,i,i,-4%
Cc1cccc(N2CCN(C(=O)c3cccc(N4CCCC4=O)c3)CC2)c1C,13µM*,i,i,5%
SMILES,TDP-43 yeast inh,FUS yeast rescue,Abeta yeast res,aSyn yeast inh
Cc1ccnc(Nc2nc(-c3ccc(O)cc3)cs2)c1,13µM*,i,i,-16%
Cn1nc(C(=O)Nc2cccc(C(=O)NC3CC3)c2)c2ccccc2c1=O,8%,i,i,6%
CC(C)(C)C(=O)C(Cc1ccccc1)n1cncn1 (centres undefined),?,i,i,?
CCOC(=O)c1nnn(-c2nonc2N)c1-c1ccc(F)cc1,-8%,i,i,-6%
Cc1cccc(CN2CCN(C3CN(C4CCCCC4)S(=O)(=O)C3)CC2)c1 (centres undefined),5%,i,i,13%
COc1ccc(NC(=O)c2oc3ccccc3c2NC(=O)C2CCCCC2)c(OC)c1,5%,i,i,/
COc1ccc(CSCC(=O)Nc2ccc(S(=O)(=O)N3CCCCCC3)cc2)cc1,18µM*,/,i,4%
CC(=O)Nc1ccc(NC(=S)NC(=O)C2CC2)cc1,-18%,i,i,-8%
CN(C)S(=O)(=O)Oc1ccsc1C(=O)Nc1ccc(Cl)c(Cl)c1,22µM*,i,i,-3%
O=C(COc1ccc(Cl)cc1)NCCSCc1cccc(Cl)c1,16µM*,i,i,18%
Oc1ccccc1/C=N/NC(=S)NC1CC2C=CC1C2 (centres undefined),16%,i,11µM*,24%
N/C(=N\OC(=O)CCC1CCCCC1)c1cccnc1,13µM*,i,i,-1%
CNC(=O)CC1C(=O)N(Cc2ccccc2)C(=S)N1NC(=O)c1cccc(F)c1 (centres undefined),7%,/,i,-9%
O=C(COc1ccc(F)cc1Br)NCCCN1CCCC1=O,5%,i,i,-2%
COc1ccc(S(=O)(=O)N(C)C[C@H]2Oc3ccc(NC(=O)c4ccncc4)cc3C(=O)N([C@H](C)CO)C[C@@H]2C)cc1,-14%,i,i,0%
O=C1C(Cc2ccccc2)Nc2ncnc(N3CCN(c4ccccc4)CC3)c2N1Cc1ccccc1 (centres undefined),-1%,i,i,6%
Cc1oc2c(c1C(=O)Nc1ccc(C(=O)O)cc1)CCCC2,13µM*,i,i,17%
Cc1sc2ncnc(N3CCN(S(=O)(=O)c4ccccc4)CC3)c2c1C,18µM*,/,i,-3%
O=C(Nc1ccccc1Cl)c1cc(C2CCCN(C(=O)c3ccccc3)C2)on1 (centres undefined),?,i,i,25%
O=C(CCCOC(=O)c1ccc(O)cc1O)c1ccc(F)cc1,16%,i,i,-2%
COc1ccc(CNS(=O)(=O)c2cc(C(=O)Nc3cc(Cl)cc(Cl)c3)ccc2F)cc1,14µM*,i,i,/
Cc1cccc(-c2c(NC(=O)c3ccco3)oc3c(C)cccc3c2=O)c1,-10%,i,i,-3%
O=C(c1ccc(CS(=O)Cc2ccc(Cl)cc2)o1)N1CCN(C2CCCCC2)CC1 (centres undefined),14%,i,i,-1%
COc1ccc(OC)c(NC(=O)CSc2ccc(-c3cccs3)nn2)c1,10%,i,i,/
COCCCNc1cc(C)nc2ccccc12,3%,i,i,0%
S=C(NCCCc1cnc[nH]1)NCCCN(CCc1ccccc1)c1ccc(Br)cn1,/,/,/,0%
Cc1nc2nc(NC(=O)c3ccc(C(C)(C)C)cc3)[nH]n2c(=O)c1C,17%,i,i,/
COc1ccc(NC(=O)c2cc3ccccc3o2)cc1OC,13µM*,i,i,2%
